# Test results published in PubChem BioAssay (Tox21).
# Records with an inconclusive call do not appear. Entries that show only a call come without a potency. Where a structure was tested more than once in an assay, its records may differ in their call. The source made the active and inactive calls. Unless noted, the call rests on the fitted dose curve. Peptide text beside a SMILES is read from it.
# Key:
# [1] = Nuclear factor erythroid 2-related factor 2/antioxidant responsive element (Nrf2/ARE) small molecule agonists: qHTS cell viability counter screen in human keratinocytes (AID 1919968; active means well fitted curve in the direction sought with a large enough effect in the repeat runs; an effect the other way counts as inactive or inconclusive; further: nearly all actives have a fitted effect of over 55% in size; further: potency means the concentration at half of the fitted maximal effect)
# Procedure, shortened: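 In human HaCaT keratinocytes stably expressing an ARE-driven luciferase, compound exposure lasted 23 h at 37 C under 5% CO2. Viable cells are quantified with a protease-based fluorogenic reagent (CellTiter-Fluor) read 1 h after addition.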
# [2] = Nuclear factor erythroid 2-related factor 2/antioxidant responsive element (Nrf2/ARE) small molecule agonists: luciferase reporter gene qHTS assay in human keratinocytes (AID 1919969); further: nearly all actives have a fitted effect of over 35% in size; further: potency means the concentration at half of the fitted maximal effect
# [3] = target: Gonadotropin-releasing hormone receptor (Homo sapiens) (UniProt P30968); assay: Human gonadotropin-releasing hormone receptor (GnRHR) small molecule agonists, calcium flux assay in GnRHR-HEK293 cells (AID 1920063); further: nearly all actives have a fitted effect of over 35% in size
# Sequence of Gonadotropin-releasing hormone receptor (Homo sapiens) (P30968 whole entry, looked up): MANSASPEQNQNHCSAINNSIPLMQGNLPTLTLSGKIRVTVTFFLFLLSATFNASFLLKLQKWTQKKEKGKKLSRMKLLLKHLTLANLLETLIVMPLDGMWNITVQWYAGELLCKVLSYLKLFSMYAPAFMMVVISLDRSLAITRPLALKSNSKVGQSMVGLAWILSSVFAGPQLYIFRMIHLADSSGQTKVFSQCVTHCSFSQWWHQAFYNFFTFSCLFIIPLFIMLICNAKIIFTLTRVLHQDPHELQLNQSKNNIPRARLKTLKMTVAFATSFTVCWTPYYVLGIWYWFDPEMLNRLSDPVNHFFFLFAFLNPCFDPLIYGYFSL
# Procedure, shortened: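 Intracellular calcium rise is the read-out: engineered human GnRHR HEK293 cells, dye-loaded, are exposed to DMSO-dissolved compounds and fluorescence at Ex/Em 480/540 is tracked for 3 min.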
# [4] = target: KiSS-1 receptor (Homo sapiens) (UniProt Q969F8); assay: Human kisspeptin (KISS1R) small molecule agonists, calcium flux assay in KISS1R-HEK293 cells (AID 1920064; active means well fitted curve in the direction sought with a large enough effect in the repeat runs; an effect the other way counts as inactive or inconclusive)
# Sequence of KiSS-1 receptor (Homo sapiens) (Q969F8 whole entry, looked up): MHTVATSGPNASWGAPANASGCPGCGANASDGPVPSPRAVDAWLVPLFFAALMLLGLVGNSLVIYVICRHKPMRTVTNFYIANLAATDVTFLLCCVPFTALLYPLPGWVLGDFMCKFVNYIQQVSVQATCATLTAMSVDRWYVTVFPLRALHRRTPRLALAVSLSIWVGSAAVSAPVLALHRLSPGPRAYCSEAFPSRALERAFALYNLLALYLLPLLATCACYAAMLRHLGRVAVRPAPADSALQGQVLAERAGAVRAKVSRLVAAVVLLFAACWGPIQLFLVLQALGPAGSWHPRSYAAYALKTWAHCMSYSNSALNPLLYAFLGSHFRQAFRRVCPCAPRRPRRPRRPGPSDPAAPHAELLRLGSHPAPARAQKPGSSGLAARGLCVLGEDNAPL
# Procedure, shortened: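 Concentration-response testing used 15 concentrations in triplicate on human KISS1R-expressing HEK293 cells. Calcium-dependent fluorescence (Ex/Em 480/540) was followed kinetically for 3 min after compound transfer.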
# [5] = G protein-coupled receptor (GPCR) small molecule agonists, calcium flux assay: HEK293 wild type cell line counter screen (AID 1920065)
# Procedure, shortened: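 Fluorescence intensity signals activation. After overnight (18 h) culture and a 1 h calcium dye load at 37 C, compounds are added by pin tool and the plate read at 480/540 nm for 3 min in 1 s steps.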
# [6] = p53 small molecule agonists, cell-based qHTS assay with human liver microsomes (AID 1963577);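 further: p53 response element beta-lactamase reporter cells with liver microsomes plus NADPH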
# Procedure, shortened: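 With metabolic activation: human liver microsomes (0.5 mg/mL final) plus NADPH (0.5 mg/mL final) added alongside compounds to p53RE-bla cells; 16 h 37 C exposure; beta-lactamase read by LiveBLAzer fluorescence.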
# [7] = p53 small molecule agonists, cell-based qHTS assay with rat liver microsomes (AID 1963578)
# Procedure, shortened: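 Metabolic activation by rat liver microsomes and NADPH, each 0.5 mg/mL final, added right after compounds to p53RE-bla reporter cells (4,000/well, plated 5 h earlier). 16 h at 37 C, then LiveBLAzer substrate for 2 h at room temperature in the dark; fluorescence read-out.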
# [8] = p53 small molecule agonists, cell-based qHTS assay with human liver microsomes: qHTS cell viability counter screen (AID 1963579); further: nearly all actives have a fitted effect of over 45% in size
# Procedure, shortened: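 Metabolic activation used human liver microsomes and NADPH, both 0.5 mg/mL final, over 16 hours at 37 C on p53RE-bla cells (4,000/well). Cytotoxicity measured by CellTiter-Glo luminescence, 30 min at room temperature.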
# [9] = p53 small molecule agonists, cell-based qHTS assay with rat liver microsomes: qHTS cell viability counter screen (AID 1963580); further: nearly all actives have a fitted effect of over 45% in size
# Procedure, shortened: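 After the beta-lactamase ratio was read, CellTiter-Glo was added to the same wells and luminescence measured at 30 min; cells had been treated 16 h at 37 C with compounds, rat liver microsomes and NADPH (0.5 mg/mL final each).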
# [10] = p53 small molecule agonists, cell-based qHTS assay: qHTS cell viability counter screen (AID 1963581); further: nearly all actives have a fitted effect of over 45% in size
# Procedure, shortened: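 Luminescence from CellTiter-Glo, reflecting ATP content, serves as the cytotoxicity measure; it is taken after the 2 h reporter substrate step in HCT-116 p53RE-bla cells dosed for 16 h at 37 C.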
# [11] = p53 small molecule agonists, cell-based qHTS assay (AID 1963582; active means well fitted activation curve with a large enough effect in the signal ratio in the repeat runs, not every such curve was filed as active; the % refers to the signal ratio)
# Procedure, shortened: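 After plating, p53RE-bla cells sat 5 h in the incubator; compounds or DMSO vehicle were pinned in; a 16 h incubation at 37 C followed; FRET substrate was added and, 2 h later at RT, fluorescence was measured.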
# [12] = target: 5-hydroxytryptamine receptor 2A (Homo sapiens) (UniProt P28223); assay: 5-hydroxytryptamine receptor 2A (HTR2A) small molecule antagonists, cell-based qHTS assay (AID 1963586); further: nearly all actives have a fitted effect of over 45% in size
# Sequence of 5-hydroxytryptamine receptor 2A (Homo sapiens) (P28223 whole entry, looked up): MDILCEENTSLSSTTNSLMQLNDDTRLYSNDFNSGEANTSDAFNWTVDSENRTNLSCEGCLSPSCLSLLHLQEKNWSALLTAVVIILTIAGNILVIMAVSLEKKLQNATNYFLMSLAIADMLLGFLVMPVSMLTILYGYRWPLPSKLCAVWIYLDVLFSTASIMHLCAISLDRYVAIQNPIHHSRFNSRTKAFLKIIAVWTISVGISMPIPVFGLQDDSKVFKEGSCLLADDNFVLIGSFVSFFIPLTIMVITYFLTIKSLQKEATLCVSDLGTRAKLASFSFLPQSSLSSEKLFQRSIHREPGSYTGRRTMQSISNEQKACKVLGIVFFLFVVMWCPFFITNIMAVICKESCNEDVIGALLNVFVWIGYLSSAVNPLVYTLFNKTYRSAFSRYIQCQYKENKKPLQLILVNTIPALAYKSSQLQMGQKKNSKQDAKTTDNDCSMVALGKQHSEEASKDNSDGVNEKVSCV
# Procedure, shortened: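 CHO cells stably expressing human HTR2A were plated for 18 h at 37 C, then loaded with calcium dye for 1 h. Compounds were preincubated 5 min at room temperature before DOI (4 nM solution) was added. Kinetic fluorescence was read for 3 min.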
# [13] = target: 5-hydroxytryptamine receptor 2A (Homo sapiens) (UniProt P28223); assay: 5-hydroxytryptamine receptor 2A (HTR2A) small molecule agonists, cell-based qHTS assay (AID 1963587); further: nearly all actives have a fitted effect of over 30% in size
# Procedure, shortened: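 CHO cells stably expressing human HTR2A, plated 18 h, loaded with calcium dye 1 h at 37 C. Agonist mode: compounds added and intracellular calcium fluorescence recorded kinetically for 2 min at 1 sec intervals.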
# [14] = target: Muscarinic acetylcholine receptor M1 (Homo sapiens) (UniProt P11229); assay: Cholinergic receptor muscarinic 1 (CHRM1) small molecule antagonists, cell-based qHTS assay (AID 1963588); further: nearly all actives have a fitted effect of over 40% in size
# Sequence of Muscarinic acetylcholine receptor M1 (Homo sapiens) (P11229 whole entry, looked up): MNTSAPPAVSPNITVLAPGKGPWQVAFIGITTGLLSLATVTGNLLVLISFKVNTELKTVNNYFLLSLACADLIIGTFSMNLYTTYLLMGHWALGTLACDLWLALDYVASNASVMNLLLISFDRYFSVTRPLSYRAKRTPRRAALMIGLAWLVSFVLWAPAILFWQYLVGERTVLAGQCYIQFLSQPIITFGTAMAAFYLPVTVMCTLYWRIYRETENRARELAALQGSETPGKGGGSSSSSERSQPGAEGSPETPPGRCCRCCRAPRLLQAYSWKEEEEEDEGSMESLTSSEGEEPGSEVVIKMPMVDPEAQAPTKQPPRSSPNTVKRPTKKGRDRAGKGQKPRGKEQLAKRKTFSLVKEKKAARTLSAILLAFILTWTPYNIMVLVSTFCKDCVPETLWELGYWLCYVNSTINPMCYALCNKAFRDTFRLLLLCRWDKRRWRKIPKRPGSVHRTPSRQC
# Procedure, shortened: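 Compounds were tested at 15 concentrations in three independent runs. Dye-loaded CHRM1-CHO cells were exposed 5 min at room temperature before stimulation by acetylcholine added at 50nM. Intracellular calcium was read kinetically on FDSS for 3 min.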
# [15] = target: Muscarinic acetylcholine receptor M1 (Homo sapiens) (UniProt P11229); assay: Cholinergic receptor muscarinic 1 (CHRM1) small molecule agonists, cell-based qHTS assay (AID 1963589); further: nearly all actives have a fitted effect of over 35% in size
# Procedure, shortened: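 Fluorescent calcium dye reports M1 activation in stably transfected CHO cells. Compounds, 15 concentrations, added after 1 h dye loading at 37 C; kinetic reading at 1 sec intervals.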
# [16] = cAMP Responsive Elements (CRE) small molecule agonists, cell-based qHTS assay (AID 1963590)
# Procedure, shortened: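 Compound exposure lasted 3 h at 37 C/5% CO2 in CRE-bla HEK 293T cells grown in assay medium with 10% dialyzed FBS and 25 mM HEPES. Reporter signal came from LiveBLAzer B/G FRET substrate, 2 h, room temperature.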
# [17] = cAMP Responsive Elements (CRE) small molecule antagonists, cell-based qHTS assay (AID 1963591; active means well fitted inhibition curve with a large enough effect in the signal ratio in the repeat runs, not every such curve was filed as active; the % refers to the signal ratio)
# Procedure, shortened: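 Stimulation used NKH477 at a final 0.25 uM for 3 h in compound-treated CRE-bla HEK293T cells, seeded 18 h beforehand. Reporter activity was measured with LiveBLAzer B/G FRET substrate after 2 h at room temperature.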
# [18] = target: Beta-2 adrenergic receptor (Homo sapiens) (UniProt P07550); assay: Adrenergic beta2 receptor (ADRB2) small molecule antagonists, cell-based qHTS assay (AID 1963592); further: series mostly up to about 92 µM; nearly all actives have a fitted effect of over 50% in size
# Sequence of Beta-2 adrenergic receptor (Homo sapiens) (P07550 whole entry, looked up): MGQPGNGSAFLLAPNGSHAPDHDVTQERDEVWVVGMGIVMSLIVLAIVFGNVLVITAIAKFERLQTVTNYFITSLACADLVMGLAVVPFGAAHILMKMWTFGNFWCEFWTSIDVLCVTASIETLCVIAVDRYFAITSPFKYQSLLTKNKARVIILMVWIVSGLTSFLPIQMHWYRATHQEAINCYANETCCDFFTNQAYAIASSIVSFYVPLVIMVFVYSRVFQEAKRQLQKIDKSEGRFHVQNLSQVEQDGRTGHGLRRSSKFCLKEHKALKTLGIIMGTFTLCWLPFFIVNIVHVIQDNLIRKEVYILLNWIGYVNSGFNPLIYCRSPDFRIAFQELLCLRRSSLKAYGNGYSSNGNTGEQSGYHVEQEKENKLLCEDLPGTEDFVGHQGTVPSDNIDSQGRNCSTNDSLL
# Procedure, shortened: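 Assay format: CHO-ADRB2 cells, 18-20hr seeding at 37C/5% CO2, then compound plus 1nM isoproterenol agonist mix for 0.5hr RT. Homogeneous time-resolved fluorescence cAMP detection after 1hr, expressed as 665/615 nm ratio.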
# [19] = target: D(2) dopamine receptor (Homo sapiens) (UniProt P14416); assay: Dopamine D2 receptor (DRD2) small molecule agonists, cell-based qHTS assay (AID 1963594); further: nearly all actives have a fitted effect of over 35% in size
# Sequence of D(2) dopamine receptor (Homo sapiens) (P14416 whole entry, looked up): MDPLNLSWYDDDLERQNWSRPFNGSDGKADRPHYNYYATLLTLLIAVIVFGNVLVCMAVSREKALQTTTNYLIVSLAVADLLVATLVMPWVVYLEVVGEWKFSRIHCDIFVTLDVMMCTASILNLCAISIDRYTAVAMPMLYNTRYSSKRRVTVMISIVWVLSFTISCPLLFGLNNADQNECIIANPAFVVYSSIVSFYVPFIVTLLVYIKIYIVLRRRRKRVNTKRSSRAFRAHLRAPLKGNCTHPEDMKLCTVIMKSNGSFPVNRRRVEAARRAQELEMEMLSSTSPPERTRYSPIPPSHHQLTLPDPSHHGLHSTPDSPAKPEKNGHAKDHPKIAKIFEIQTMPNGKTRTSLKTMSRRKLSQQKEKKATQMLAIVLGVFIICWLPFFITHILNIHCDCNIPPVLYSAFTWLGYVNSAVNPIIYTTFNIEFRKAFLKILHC
# Procedure, shortened: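 HEK293 cells stably expressing human DRD2, pre-treated with PDE inhibitor Ro20-1724 (0.1 mM final) and compound 10 min at room temperature, then stimulated with NKH477 (200nM […]) for 30 min. cAMP read by HTRF (665/620 nm).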
# [20] = target: D(2) dopamine receptor (Homo sapiens) (UniProt P14416); assay: Dopamine D2 receptor (DRD2) small molecule antagonists, cell-based qHTS assay (AID 1963595; active means well fitted inhibition curve with a large enough effect in the signal ratio in the repeat runs, with a control signal flat; the % refers to the signal ratio)
# Procedure, shortened: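 Antagonist mode in DRD2-HEK293 cells: after compound addition with 0.1 mM Ro20-1724, cells received quinpirole (12 nM) and NKH477 (200 nM) for 30 min at room temperature; HTRF cAMP read after 1 h detection.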
Compound,Potency [1],Potency [2],Potency [3],Potency [4],Potency [5],Potency [6],Potency [7],Potency [8],Potency [9],Potency [10],Potency [11],Potency [12],Potency [13],Potency [14],Potency [15],Potency [16],Potency [17],Potency [18],Potency [19],Potency [20]
c1ccc2[nH]cnc2c1,inactive,inactive,inactive,inactive,inactive,inactive,inactive,inactive,inactive,inactive,inactive,inactive,inactive,inactive,inactive,inactive,inactive,inactive,inactive,inactive
OCc1ccc(Cl)cc1Cl,inactive,inactive,inactive,inactive,inactive,inactive,inactive,inactive,inactive,inactive,inactive,inactive,inactive,inactive,inactive,inactive,inactive,inactive,inactive,inactive
O=C(O)c1cccc([N+](=O)[O-])c1,inactive,inactive,inactive,inactive,inactive,inactive,inactive,inactive,inactive,inactive,inactive,inactive,inactive,inactive,inactive,inactive,inactive,inactive,inactive,inactive
Cc1ncc([N+](=O)[O-])n1C,inactive,inactive,inactive,inactive,inactive,inactive,inactive,inactive,inactive,inactive,inactive,inactive,inactive,inactive,inactive,inactive,inactive,inactive,inactive,inactive
Cc1ccc(C)c(S(=O)(=O)O)c1,inactive,inactive,inactive,inactive,inactive,inactive,inactive,inactive,inactive,inactive,inactive,inactive,inactive,inactive,inactive,inactive,inactive,inactive,inactive,inactive
COC(=O)[C@H](Cc1ccccc1)NC(=O)[C@@H](N)CC(=O)O (H-Asp-Phe-OMe),inactive,inactive,inactive,inactive,inactive,inactive,inactive,inactive,inactive,inactive,inactive,inactive,inactive,inactive,inactive,inactive,inactive,inactive,inactive,inactive
CC(=O)OC(C)C,inactive,inactive,inactive,inactive,inactive,inactive,inactive,inactive,inactive,inactive,inactive,inactive,inactive,inactive,inactive,inactive,inactive,inactive,inactive,inactive
CC(=O)[C@H]1CC[C@H]2[C@@H]3CC=C4C[C@@H](O)CC[C@]4(C)[C@H]3CC[C@]12C,inactive,inactive,inactive,inactive,inactive,inactive,inactive,inactive,inactive,inactive,inactive,inactive,inactive,inactive,inactive,inactive,inactive,inactive,inactive,inactive
O=C(O)Cc1c[nH]c2ccccc12,inactive,inactive,inactive,inactive,inactive,inactive,inactive,inactive,inactive,inactive,inactive,inactive,inactive,inactive,inactive,inactive,inactive,inactive,inactive,inactive
Cc1ccc2c(c1)C(=O)OC2=O,inactive,inactive,inactive,inactive,inactive,inactive,inactive,inactive,inactive,inactive,inactive,inactive,inactive,inactive,inactive,inactive,inactive,inactive,inactive,inactive
Nc1ncnc2nc[nH]c12,inactive,inactive,inactive,inactive,inactive,inactive,inactive,inactive,inactive,inactive,inactive,inactive,inactive,inactive,inactive,inactive,inactive,inactive,inactive,inactive
C=CCNCC=C,inactive,inactive,inactive,inactive,inactive,inactive,inactive,inactive,inactive,inactive,inactive,inactive,inactive,inactive,inactive,inactive,inactive,inactive,inactive,inactive
c1ccc2[nH]ccc2c1,8.49 µM (active) and inactive,6.01 µM (active) and inactive,inactive,inactive,inactive,inactive,inactive,inactive,inactive,inactive,inactive,inactive,inactive,inactive,inactive,inactive,inactive,inactive,inactive,inactive
O=C(O)C1=NN(c2ccc(S(=O)(=O)O)cc2)C(=O)C1,inactive,inactive,inactive,inactive,inactive,inactive,inactive,inactive,inactive,inactive,inactive,inactive,inactive,inactive,inactive,inactive,inactive,inactive,inactive,inactive
